Bioassay records from PubChem.
ERK EGF inh: inhibitors of EGF-stimulated ERK signaling pathway. HEK293-V1b, EGF-stimulated phospho-ERK AlphaScreen. Potency, µM (highest dose often 11.5 µM), without a hit: at the highest dose activity change, negative = inhibition, usual class: inhibitors. 130,000 compounds, 0.41% hits. AID 1454;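 also: plate controls were stimulated vehicle wells for no effect and unstimulated vehicle basal for full effect; nearly all actives have a fitted effect of over 55% in size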
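Readout: AlphaScreen signal for phosphorylated ERK in lysed HEK293 cells stably expressing V1b. Stimulus 25 nM EGF, 5 min, following 30 min compound exposure. Data scaled to DMSO basal and full EGF activation.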
NPSR antagonist: neuropeptide S receptor (human) antagonism, cAMP; CHO-NPSR cells, cAMP TR-FRET, antagonist mode; AID 1461; Q6W5P4; 220,000 compounds, 1% hits; Potency, µM (top dose mostly 38.3 µM), without a hit: at the top dose activity change, negative = inhibition, usual class: inhibitors; also: nearly all actives have a fitted effect of over 50% in size
Target sequence (Q6W5P4 whole entry, looked up): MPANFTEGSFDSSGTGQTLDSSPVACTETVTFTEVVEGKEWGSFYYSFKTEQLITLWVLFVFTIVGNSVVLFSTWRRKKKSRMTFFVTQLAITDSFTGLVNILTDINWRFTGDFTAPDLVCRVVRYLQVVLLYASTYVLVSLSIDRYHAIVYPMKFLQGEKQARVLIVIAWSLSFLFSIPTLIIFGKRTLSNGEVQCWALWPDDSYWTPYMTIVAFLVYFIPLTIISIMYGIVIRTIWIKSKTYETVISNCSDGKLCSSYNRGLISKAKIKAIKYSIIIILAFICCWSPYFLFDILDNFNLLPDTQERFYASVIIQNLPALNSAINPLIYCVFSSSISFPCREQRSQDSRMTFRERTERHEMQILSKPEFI
IMPase Li inh: IMPase inhibition in cells with lithium potentiation; CHO-M1 cells, IP1 TR-FRET (IP-One), carbachol + lithium; Potency, µM (series often up to 59.4 µM), for the others: at the top dose activity, negative = IMPase inhibition, hits mostly inhibitors; 210,000 compounds, 0.35% hits;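 also: IP1 builds up when IMPase is blocked and the TR-FRET signal falls; plate controls were basal vehicle for no effect and high inhibitor control for full effect; nearly all actives have a fitted effect of over 50% in size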
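Concentration–response in CHO-M1 cells, lithium-potentiated; 30 min at 37C. IP1 detected by competitive TR-FRET after 10 min lysis at RT. Hill-fitted AC50.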
* = called active by the depositor; ? = inconclusive; nt = no result shown; [ ] = remark or other dose. This excerpt belongs to a sample that is enriched for hits. Calls follow the shape of the dose curve; as a rule, active = well fitted curve in the direction sought with a large enough effect; inconclusive = small, poorly fitted or top-dose-only effect, or another doubt; inactive = no such curve, though single readings can be large; an effect the other way counts as inactive or inconclusive. Unless noted, % is scaled to controls: 0 for no effect and ±100 for the full control effect; potency is read from the fitted curve at half-maximal effect.

SMILES | ERK EGF inh | NPSR antagonist | IMPase Li inh
O=C1c2ccccc2C(=O)c2c(NCCCN(CCO)CCO)cccc21 | 28µM* | 13µM* | 25%
C[C@]12O[C@H]1[C@@H](O)C(Br)=C(CO)[C@H]2O | -6% | nt | 10%
O=C(Nc1cccc2cccnc12)[C@@H]1[C@@H](C(=O)O)[C@H]2CC[C@@H]1O2 | nt | nt | -3%
Cc1nn2c(N)c(C#N)cnc2c1-c1ccc(Cl)cc1 | nt | 7.9µM* | 11µM*
C/C(=N\NC(N)=S)c1ccc[nH]1 | nt | nt | 3%
O=[N+]([O-])c1ccc(CSc2ncnc3c2ncn3[C@@H]2O[C@H](CO)[C@H](O)[C@H]2O)cc1 | 20% | -21%[46.1 µM] | 7%
C=CC1=C2C=C(C3CC3)N(Cc3ccc4c(c3)OCO4)C=C2C(=O)C(C)(OC(=O)c2ccco2)C1=O (stereo not drawn) | nt | nt | -1%
O=C(Nc1cccnc1)c1ccc(Cl)c(S(=O)(=O)N2CCc3ccccc32)c1 | 25µM* | -12% | 13%
CCOc1ccccc1-c1ccc(C(=O)O)o1 | nt | nt | -15%
O=c1cc(N2CCCCC2)c(-c2ccccc2)n[nH]1 | -6% | 21% | -2%
CC(C)=CCC1=C(O)c2ccccc2C(=O)C1=O | -8% | nt | 16%
COc1cc([C@@H]2Oc3cc([C@H]4Oc5cc(O)cc(O)c5C(=O)[C@H]4O)ccc3O[C@H]2CO)ccc1O | -12% | nt | 18%
COc1ccc(NC(=O)CSc2cc(C)ccc2C)cn1 | -5% | -19% | 11%
O=[N+]([O-])c1ccc(/C=N/N=C/c2ccc([N+](=O)[O-])o2)o1 | 1% | 5µM* | 17%
O=c1[nH]n2c(=O)c3c([nH]c2c1N=Nc1cccc(Cl)c1)CCC3 | ? | -35% | 30%
Cc1nc(SCC(=O)NCCc2ccccc2)c2oc3ccccc3c2n1 | nt | ? | 6.3µM*
C#CCn1c(S(=O)(=O)Cc2ccc(C)cc2)nc(-c2ccccc2)c1-c1ccccc1 | nt | ? | 4%[38.3 µM]
Cc1cc(C)c(NC(=S)NC(NC(=O)c2ccccc2)C(Cl)(Cl)Cl)c(C)c1 (stereo not drawn) | 4% | -37% | 4%
CCNCCCNCCCCNCCCNCC | -8% | nt | 10%
O=C(O)C1CC[C@@](C(=O)O)(c2ccccc2)c2ccccc21 (stereo partly drawn) | -9% | nt | 10%
CCCCn1c(SCC(=O)NC(C)CC)nc2ccc(N3CCOCC3)cc2c1=O (stereo not drawn) | nt | ? | 11µM*
CC(C)Oc1ccc(/C(O)=C2/C(=O)C(=O)N(CCN3CCOCC3)C2c2ccccc2)cc1 (stereo not drawn) | nt | 16%[46.1 µM] | 5µM*
CC(=O)[C@@]1(O)CC[C@H]2[C@@H]3CCC4=CC(=O)CC[C@]4(C)[C@H]3CC[C@@]21C | 2%[57.5 µM] | -16% | 14%
CCOC(=O)c1sc2nc3c(SCCC#N)cc(C(=O)c4cc(F)ccc4O)cn3c(=O)c2c1C | 12% | -15% | -1%
COc1ccc(NC(=O)CSc2nnnn2-c2ccc(OC)cc2)cc1 | nt | -10%[46.1 µM] | 23%[38.3 µM]
SMILES | ERK EGF inh | NPSR antagonist | IMPase Li inh
CCC(=NCCc1c(C)[nH]c2ccc(OC(F)(F)F)cc12)C1=C(O)CC(c2ccccc2)CC1=O (stereo not drawn) | -2% | 10µM* | ?
O=C(Nc1ccc(Nc2ccccc2)cc1)Nc1ccccc1Cl | 28µM* | ? | nt
C[N+](C)(C)C(C1=CCCC1=O)c1ccccc1 (stereo not drawn) | nt | nt | -8%
COc1cc(/C=C\c2ccc(OC)cc2OC)cc(OC)c1 | -29% | nt | 7%
N#Cc1c(-c2ccco2)nc(SCc2ccc(F)cc2)[nH]c1=O | nt | 7.9µM* | 13µM*
Cc1cccc(NC(=O)CSc2nc3[nH]ncc3c(=O)[nH]2)c1C | -1% | 17% | 0%
Cc1cccc2cc3c(nc12)SC(=NCC1CCCO1)N(Cc1ccco1)C3 (stereo not drawn) | nt | 10µM* | nt
CN1/C(=C/C(=O)c2nc(S(C)(=O)=O)ncc2Cl)C(C)(C)c2ccccc21 | nt | 5µM* | 21%[38.3 µM]
O=[N+]([O-])c1ccccc1N/N=C1\CC2CC=CC12 (stereo not drawn) | 13µM* | -13% | 14%
COc1ccc(-c2n(Cc3ccccc3)c3ccccc3[n+]2Cc2ccccc2)cc1 | -2% | 10µM* | 26%
c1cc2c(cc1C1CCCCC1)c1c3n2CCCNC3CCC1 (stereo not drawn) | 28µM* | ? | 4%
O=C(Oc1ccc2[nH]cc(CCN3C(=O)c4ccccc4C3=O)c2c1)c1ccco1 | nt | -26%[46.1 µM] | 3%[38.3 µM]
O=C(O)/C=C\C(=O)Nc1ccccc1C#Cc1ccccc1 | nt | -2%[46.1 µM] | -3%
Cc1c(N2C(=O)C(=O)/C(=C(/O)c3ccc(Br)cc3)C2c2cccnc2)c(=O)n(-c2ccccc2)n1C (stereo not drawn) | 3% | -36% | 8.9µM*
Cn1cnc2nc(NCCO)nc(NCc3ccccc3)c21 | nt | nt | 22%
CC(C)n1c2ccccc2c2nnc(SCC(=O)Nc3ccccc3C(=O)O)nc21 | ? | -12% | 7.9µM*
COc1ccccc1[C@H]1C(c2cccc(C)c2)=NN(c2ccccc2)[C@@H]1CO | nt | nt | -29%
Cc1cc(C)nc(SC2=CS(=O)(=O)c3ccccc32)n1 | nt | -20%[46.1 µM] | 6%
CCOC(=O)Cc1nnc(NC(=O)CSc2nnc3c4ccccc4n(C(C)C)c3n2)s1 | nt | 5%[46.1 µM] | ?
C/C=C1\C(=O)C[C@H]2[C@@H]3CCC4=CC(=O)CC[C@]4(C)[C@H]3CC[C@]12C | nt | nt | 18%
CC[n+]1c(/C=C/Nc2ccccc2)sc2ccccc21 | nt | 0%[46.1 µM] | 14%[38.3 µM]
NS(=O)(=O)c1ccc(N2N=C(c3ccccc3)CC2c2ccccc2)cc1 (stereo not drawn) | -4% | -5% | -13%
COc1ccccc1NC(=O)c1sc(NC(=O)c2ccco2)c(C#N)c1C | nt | -1%[46.1 µM] | 26%[38.3 µM]
Cc1ccc(NC(=O)c2ccccc2)cc1 | nt | -6%[46.1 µM] | -14%[38.3 µM]
CCOC(=O)C1C(C(=O)OC)=C(CC(C)C)c2ccccc2N1S(=O)(=O)C(F)(F)F (stereo not drawn) | nt | nt | 16%
SMILES | ERK EGF inh | NPSR antagonist | IMPase Li inh
Cc1cc(C2(c3cc(C)c(O)cc3C)OS(=O)(=O)c3ccccc32)c(C)cc1O | nt | nt | 58%
COc1ccc([C@@H]2[C@@H](O)[C@H](O)[C@@H](C)N2C)cc1OC | -1% | nt | 18%
O=C1c2ccccc2C(=O)N1Cc1nn2c(-c3ccc(Cl)cc3)nnc2s1 | nt | -21%[46.1 µM] | 11µM*
CSc1nnc(-c2cc3c(s2)-c2ccccc2CC3)o1 | nt | -7%[46.1 µM] | 0%[38.3 µM]
Cc1ccc(N=CC2=C(O)CC(c3ccccc3Cl)CC2=O)cc1 (stereo not drawn) | 20µM* | 8% | nt
N[C@@H](Cn1ccc(=O)n(Cc2ccccc2C(=O)O)c1=O)C(=O)O | -6% | nt | 10%
C[C@@H]1CCC2C(C)(C)C3CC21CC[C@@]3(C)O (stereo partly drawn) | -14% | nt | 6%
C#CCn1c(S(=O)(=O)Cc2ccccc2Cl)nc(-c2ccccc2)c1-c1ccccc1 | nt | 10µM* | 37%[38.3 µM]
CCOc1ccc(/C(O)=C2\C(=O)C(=O)N(c3cc(C)on3)C2c2ccccc2OC)cc1 (stereo not drawn) | nt | 13%[46.1 µM] | 5µM*
CC1=NN(c2ccccc2)C(=O)/C1=C\c1ccc(Br)s1 | 28µM* | 6% | 4%
Cc1cc(Br)c2nc3c(c(C(=O)O)c2c1)CCCCC3 | nt | 1µM* | nt
OCCNc1ncnc2c1ncn2[C@@H]1O[C@@H](CO)[C@H](O)[C@@H]1O | nt | nt | -5%
COc1ccc2sc(/C=C/c3ccccc3O)[n+](C)c2c1 | -8% | 13µM* | 34%
CNc1ncnc2ccc(-c3ccccc3OC)cc12 | 26% | nt | 8%
CCCC1O[C@@H]2C[C@H]3[C@@H]4CCC5=CC(=O)C=C[C@]5(C)C4[C@@H](O)C[C@]3(C)[C@]2(C(=O)CO)O1 (stereo partly drawn) | -3% | ? | -12%
